Measured values as given in the supplement of paper PMC10849652.
Of roughly 7,900 targets only a part is listed; those with a hit were picked by preference. About 0.6% of all pairs of compound and target were hits.

Key:
Assay in all cases: log2 fold change, soluble protein after heating vs DMSO (PISA); higher = thermal stabilisation; K562 cells, 10 uM, 30 min; active = over 0.2 and 3.5 SD of the protein, either way, in both replicates (recomputed)
saracatinib = compound: CN1CCN(CCOc2cc(OC3CCOCC3)c3c(Nc4c(Cl)ccc5c4OCO5)ncnc3c2)CC1 [saracatinib]
Summary of the method: (§1)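 K562 cells at 2×10^6 cells/mL were given 10 μM compound for 30 min. Aliquots then went through 3 min of heating across 48°C-58°C, were pooled, and were extracted in PBS with 0.5% NP-40 at 4°C, and the supernatant after 21,000xg for 90 min was quantified by TMTpro 16plex LC-MS/MS with channel sums equalised. Thermal stability relative to control samples, from duplicates, is given as log2 fold change.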

sotrastaurin = compound: CN1CCN(c2nc(C3=C(c4c[nH]c5ccccc45)C(=O)NC3=O)c3ccccc3n2)CC1 [sotrastaurin]
Summary of the method: as §1

alvocidib = compound: CN1CC[C@H](c2c(O)cc(O)c3c(=O)cc(-c4ccccc4Cl)oc23)[C@H](O)C1 [alvocidib]
Summary of the method: as §1

Tubastatin A = compound: CN1CCc2c(c3ccccc3n2Cc2ccc(C(=O)NO)cc2)C1 [Tubastatin A]
Summary of the method: as §1

[1] = compound: CNC(=O)C1=CC=CC=C1NC2=NC(=NC=C2Cl)NC3=C(C=C(C=C3)N4CCOCC4)OC
Summary of the method: as §1

defactinib = compound: CNC(=O)c1ccc(Nc2ncc(C(F)(F)F)c(NCc3nccnc3N(C)S(C)(=O)=O)n2)cc1 [defactinib]
Summary of the method: as §1

rucaparib = compound: CNCc1ccc(-c2[nH]c3cc(F)cc4c3c2CCNC4=O)cc1 [rucaparib]
Summary of the method: as §1

[2] = compound: CNc1nc(-c2ccc3c(N)n[nH]c3c2)cc(N2C[C@@H](C(=O)NC3CCCCC3)CC[C@H]2C)n1
Summary of the method: as §1

encorafenib = compound: COC(=O)N[C@@H](C)CNc1nccc(-c2cn(C(C)C)nc2-c2cc(Cl)cc(NS(C)(=O)=O)c2F)n1 [encorafenib]
Summary of the method: as §1

[3] = compound: COC(=O)[C@H](CCSC)NC(=O)C1=C(C=C(C=C1)NC[C@H](CS)N)C2=CC=CC=C2
Summary of the method: as §1

[4] = compound: COC1=CC=C(C=C1)CN2C=CC3=C2C=C(C=C3)C(=O)NO
Summary of the method: as §1

filanesib = compound: CON(C)C(=O)N1N=C(c2cc(F)ccc2F)S[C@@]1(CCCN)c1ccccc1 [filanesib]
Summary of the method: as §1

zotarolimus = compound: CO[C@H]1C[C@@H]2CC[C@@H](C)[C@@](O)(O2)C(=O)C(=O)N2CCCC[C@H]2C(=O)O[C@H]([C@H](C)C[C@@H]2CC[C@H](n3cnnn3)[C@H](OC)C2)CC(=O)[C@H](C)/C=C(\C)[C@@H](O)[C@@H](OC)C(=O)[C@H](C)C[C@H](C)/C=C/C=C/C=C/1C [zotarolimus]
Summary of the method: as §1

idasanutlin = compound: COc1cc(C(=O)O)ccc1NC(=O)[C@@H]1N[C@@H](CC(C)(C)C)[C@](C#N)(c2ccc(Cl)cc2F)[C@H]1c1cccc(Cl)c1F [idasanutlin]
Summary of the method: as §1

alisertib = compound: COc1cc(Nc2ncc3c(n2)-c2ccc(Cl)cc2C(c2c(F)cccc2OC)=NC3)ccc1C(=O)O [alisertib]
Summary of the method: as §1

[5] = compound: COc1cc2nc(-c3cc(F)ccc3O)nc(N[C@@H]3CNC[C@H]3C(C)(C)O)c2cc1OC
Summary of the method: as §1

gefitinib = compound: COc1cc2ncnc(Nc3ccc(F)c(Cl)c3)c2cc1OCCCN1CCOCC1 [gefitinib]
Summary of the method: as §1

[6] = compound: COc1cccc2cc(-c3nc([C@H]4CC[C@H](C(=O)O)CC4)n4ncnc(N)c34)[nH]c12
Summary of the method: as §1

lapatinib = compound: CS(=O)(=O)CCNCc1ccc(-c2ccc3ncnc(Nc4ccc(OCc5cccc(F)c5)c(Cl)c4)c3c2)o1 [lapatinib]
Summary of the method: as §1

pictilisib = compound: CS(=O)(=O)N1CCN(Cc2cc3nc(-c4cccc5[nH]ncc45)nc(N4CCOCC4)c3s2)CC1 [pictilisib]
Summary of the method: as §1

Measured: log2 fold change

LTN1 isoform 3 (UniProt O94822)
inactive: saracatinib -0.016 | sotrastaurin -0.114 | alvocidib -0.042 | Tubastatin A 0.196 | [1] 0.01 | defactinib -0.114 | rucaparib 0.158 | [2] -0.012 | encorafenib 0.047 | [3] -0.057 | [4] 0 | filanesib -0.009 | zotarolimus 0.039 | idasanutlin -0.136 | alisertib 0.01 | [5] 0.04 | gefitinib -0.04 | [6] -0.108 | lapatinib -0.029 | pictilisib -0.157

KNTC1 (UniProt P50748)
inactive: saracatinib -0.034 | sotrastaurin -0.051 | alvocidib 0.013 | Tubastatin A 0.018 | [1] 0.033 | defactinib -0.044 | rucaparib 0.021 | [2] -0.076 | encorafenib 0.077 | [3] -0.041 | [4] 0.03 | filanesib -0.008 | zotarolimus 0 | idasanutlin -0.082 | alisertib -0.035 | [5] 0.036 | gefitinib 0.175 | [6] -0.037 | lapatinib 0.008 | pictilisib 0.007

MAP2K1 (UniProt Q02750)
Sequence of UniProt Q02750 (Q02750 whole entry, looked up): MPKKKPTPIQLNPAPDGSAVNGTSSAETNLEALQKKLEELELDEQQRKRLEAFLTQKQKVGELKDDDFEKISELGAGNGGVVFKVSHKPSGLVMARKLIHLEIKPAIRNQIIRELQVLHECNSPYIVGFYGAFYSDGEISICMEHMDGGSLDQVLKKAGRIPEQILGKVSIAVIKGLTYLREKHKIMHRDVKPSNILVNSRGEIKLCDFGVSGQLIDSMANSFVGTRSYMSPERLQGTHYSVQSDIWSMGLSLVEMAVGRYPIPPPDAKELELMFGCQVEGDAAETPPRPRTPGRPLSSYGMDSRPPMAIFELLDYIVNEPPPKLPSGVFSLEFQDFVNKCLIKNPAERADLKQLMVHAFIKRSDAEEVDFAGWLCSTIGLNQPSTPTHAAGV
inactive: saracatinib 0.02 | sotrastaurin 0.028 | alvocidib -0.05 | Tubastatin A -0.018 | [1] -0.053 | defactinib -0.011 | rucaparib -0.049 | [2] -0.005 | encorafenib 0.005 | [3] 0.009 | [4] 0.022 | filanesib -0.05 | zotarolimus -0.007 | idasanutlin -0.047 | alisertib -0.048 | [5] 0.02 | gefitinib -0.011 | [6] 0.029 | lapatinib -0.045 | pictilisib 0.04

IGFBP2 (UniProt P18065)
active: zotarolimus -0.846
inactive: saracatinib -0.049 | sotrastaurin 0.223 | alvocidib 0.212 | Tubastatin A -0.032 | [1] -0.06 | defactinib 0.134 | rucaparib 0.003 | [2] -0.148 | encorafenib 0.028 | [3] -0.053 | [4] 0.117 | filanesib -0.238 | idasanutlin 0.439 | alisertib 0.11 | [5] -0.056 | gefitinib -0.228 | [6] 0.363 | lapatinib -0.025 | pictilisib -0.252

LGALS8 isoform 2 (UniProt O00214)
inactive: saracatinib -0.359 | sotrastaurin -0.323 | alvocidib 0.053 | Tubastatin A 0.07 | [1] -0.244 | defactinib 0.104 | rucaparib 0.306 | [2] 0.141 | encorafenib 0.218 | [3] -0.051 | [4] 0.202 | filanesib 0.264 | zotarolimus 0.053 | idasanutlin 0.182 | alisertib -0.021 | [6] -0.278 | pictilisib -0.183

ITGA2B (UniProt P08514)
active: pictilisib -0.589
inactive: saracatinib 0.025 | sotrastaurin -0.03 | alvocidib 0.111 | Tubastatin A -0.043 | [1] 0.037 | defactinib 0.059 | [2] -0.036 | [3] 0.058 | [4] 0.004 | filanesib 0.086 | zotarolimus -0.065 | idasanutlin 0.138 | [5] 0.074 | gefitinib -0.086 | lapatinib 0.033

KCNK5 (UniProt O95279)
Sequence of UniProt O95279 (O95279 whole entry, looked up): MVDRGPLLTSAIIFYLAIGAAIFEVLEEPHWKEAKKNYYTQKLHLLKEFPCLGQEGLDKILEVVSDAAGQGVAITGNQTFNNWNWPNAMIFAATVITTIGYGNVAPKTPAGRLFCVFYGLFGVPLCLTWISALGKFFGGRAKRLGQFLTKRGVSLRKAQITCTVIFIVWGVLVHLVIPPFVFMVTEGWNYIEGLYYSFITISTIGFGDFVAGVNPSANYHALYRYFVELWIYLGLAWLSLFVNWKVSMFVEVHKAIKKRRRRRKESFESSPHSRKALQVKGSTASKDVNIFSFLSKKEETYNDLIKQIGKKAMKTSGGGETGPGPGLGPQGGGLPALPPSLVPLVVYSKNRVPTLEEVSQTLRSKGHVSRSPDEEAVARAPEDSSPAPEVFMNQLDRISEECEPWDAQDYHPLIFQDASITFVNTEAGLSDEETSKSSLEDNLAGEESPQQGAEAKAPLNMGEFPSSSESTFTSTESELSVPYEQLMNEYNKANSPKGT
active: [2] -1.08
inactive: saracatinib -0.444 | sotrastaurin -0.047 | alvocidib -0.239 | [1] -0.05 | rucaparib 0.05 | encorafenib 0.017 | [4] 0.059 | filanesib -0.117 | zotarolimus -0.044 | alisertib -0.408 | [5] -0.541 | [6] 0.193 | lapatinib -0.227 | pictilisib -0.007

LMBRD1 (UniProt Q9NUN5)
Sequence of UniProt Q9NUN5 (Q9NUN5 whole entry, looked up): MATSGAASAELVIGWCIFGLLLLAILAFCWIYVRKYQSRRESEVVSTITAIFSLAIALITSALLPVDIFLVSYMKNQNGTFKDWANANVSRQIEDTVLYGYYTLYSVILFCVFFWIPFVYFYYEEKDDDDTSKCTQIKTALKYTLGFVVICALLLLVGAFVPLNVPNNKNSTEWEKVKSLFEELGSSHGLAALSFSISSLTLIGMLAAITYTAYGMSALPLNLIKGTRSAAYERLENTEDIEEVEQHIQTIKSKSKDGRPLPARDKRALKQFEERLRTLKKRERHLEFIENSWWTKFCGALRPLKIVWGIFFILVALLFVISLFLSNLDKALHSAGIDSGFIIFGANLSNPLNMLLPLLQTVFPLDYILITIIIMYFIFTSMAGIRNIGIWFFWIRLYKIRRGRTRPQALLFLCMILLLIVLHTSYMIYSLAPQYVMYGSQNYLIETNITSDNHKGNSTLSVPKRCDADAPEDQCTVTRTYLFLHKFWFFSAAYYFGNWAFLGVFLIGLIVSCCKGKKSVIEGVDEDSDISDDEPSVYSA
inactive: saracatinib 0.154 | sotrastaurin 0.023 | alvocidib 0.042 | Tubastatin A 0.098 | [1] 0.052 | defactinib 0.047 | rucaparib -0.023 | [2] -0.173 | encorafenib 0.053 | [3] -0.057 | zotarolimus 0.049 | idasanutlin 0.102 | alisertib -0.022 | [5] -0.062 | gefitinib 0 | [6] 0.059 | lapatinib -0.026 | pictilisib -0.03
active: filanesib -0.39

LPIN3 isoform 2 (UniProt Q9BQK8)
inactive: saracatinib -0.101 | sotrastaurin 0.171 | alvocidib -0.074 | Tubastatin A 0.093 | [1] -0.087 | defactinib -0.022 | rucaparib 0.049 | [2] 0.049 | encorafenib 0.051 | [3] -0.012 | filanesib 0.006 | zotarolimus 0.011 | idasanutlin -0.075 | alisertib 0.022 | [5] 0.111 | gefitinib -0.029 | [6] -0.01 | lapatinib 0.022 | pictilisib 0.147

IP6K1 (UniProt Q92551)
Sequence of UniProt Q92551 (Q92551 whole entry, looked up): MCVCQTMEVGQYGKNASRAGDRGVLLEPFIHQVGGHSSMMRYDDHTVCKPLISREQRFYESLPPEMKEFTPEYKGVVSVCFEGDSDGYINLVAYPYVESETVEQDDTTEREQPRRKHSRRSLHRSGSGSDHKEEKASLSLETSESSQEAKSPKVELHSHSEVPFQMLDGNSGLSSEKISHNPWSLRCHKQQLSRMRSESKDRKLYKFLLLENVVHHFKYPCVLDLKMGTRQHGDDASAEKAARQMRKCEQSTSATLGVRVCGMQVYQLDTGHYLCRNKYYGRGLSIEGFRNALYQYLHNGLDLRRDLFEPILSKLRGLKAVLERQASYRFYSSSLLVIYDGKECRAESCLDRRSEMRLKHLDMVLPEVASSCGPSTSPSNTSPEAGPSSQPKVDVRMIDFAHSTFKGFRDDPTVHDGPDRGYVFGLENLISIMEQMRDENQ
active: [5] 1.11
inactive: saracatinib -0.174 | sotrastaurin -0.113 | alvocidib -0.074 | Tubastatin A -0.06 | [1] 0.331 | rucaparib -0.045 | [2] 0.119 | encorafenib 0.094 | filanesib 0.037 | zotarolimus 0.151 | idasanutlin -0.044 | alisertib 0.042 | [6] 0.091 | lapatinib 0.128 | pictilisib 0.13

MAN2B2 (UniProt Q9Y2E5)
Sequence of UniProt Q9Y2E5 (Q9Y2E5 whole entry, looked up): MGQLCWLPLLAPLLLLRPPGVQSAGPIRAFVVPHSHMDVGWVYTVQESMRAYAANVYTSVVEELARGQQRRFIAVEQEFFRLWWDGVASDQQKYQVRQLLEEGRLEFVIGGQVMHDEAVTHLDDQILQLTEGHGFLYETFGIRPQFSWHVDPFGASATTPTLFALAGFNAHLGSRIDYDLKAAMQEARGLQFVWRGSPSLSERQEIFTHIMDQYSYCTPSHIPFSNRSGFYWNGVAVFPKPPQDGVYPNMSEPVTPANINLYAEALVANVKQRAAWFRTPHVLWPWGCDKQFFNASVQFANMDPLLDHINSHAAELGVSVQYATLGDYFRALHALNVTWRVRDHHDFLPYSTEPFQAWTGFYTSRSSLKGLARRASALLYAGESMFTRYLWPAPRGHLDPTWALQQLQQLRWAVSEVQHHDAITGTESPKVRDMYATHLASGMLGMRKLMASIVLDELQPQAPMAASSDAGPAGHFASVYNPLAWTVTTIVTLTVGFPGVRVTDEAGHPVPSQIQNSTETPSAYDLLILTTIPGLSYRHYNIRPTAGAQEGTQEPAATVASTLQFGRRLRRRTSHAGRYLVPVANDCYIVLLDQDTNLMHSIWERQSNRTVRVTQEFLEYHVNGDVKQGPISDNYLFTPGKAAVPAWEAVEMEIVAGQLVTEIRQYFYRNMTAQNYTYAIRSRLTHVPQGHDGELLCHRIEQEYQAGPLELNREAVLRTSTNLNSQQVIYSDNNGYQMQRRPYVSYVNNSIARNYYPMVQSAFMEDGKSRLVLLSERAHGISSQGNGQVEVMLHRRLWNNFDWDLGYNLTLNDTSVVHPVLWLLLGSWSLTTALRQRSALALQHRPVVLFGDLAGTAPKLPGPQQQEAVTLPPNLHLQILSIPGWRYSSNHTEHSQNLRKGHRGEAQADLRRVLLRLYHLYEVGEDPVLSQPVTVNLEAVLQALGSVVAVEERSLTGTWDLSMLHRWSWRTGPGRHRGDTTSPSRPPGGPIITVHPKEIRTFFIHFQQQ
inactive: saracatinib -0.015 | sotrastaurin -0.018 | Tubastatin A 0.105 | [1] 0.035 | defactinib -0.009 | rucaparib -0.158 | [2] 0.007 | encorafenib 0.044 | [3] -0.04 | [4] -0.077 | filanesib -0.027 | idasanutlin -0.012 | alisertib 0.022 | [5] -0.038 | gefitinib 0.044 | [6] 0.075 | lapatinib -0.026

KXD1 (UniProt Q9BQD3)
Sequence of UniProt Q9BQD3 (Q9BQD3 whole entry, looked up): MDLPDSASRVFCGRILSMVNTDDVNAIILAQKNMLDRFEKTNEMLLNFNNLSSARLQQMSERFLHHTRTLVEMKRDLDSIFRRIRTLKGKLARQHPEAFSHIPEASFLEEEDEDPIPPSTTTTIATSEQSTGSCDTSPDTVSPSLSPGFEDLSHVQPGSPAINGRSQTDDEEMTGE
inactive: saracatinib -0.097 | alvocidib -0.105 | Tubastatin A -0.01 | [1] 0.008 | defactinib -0.03 | rucaparib -0.051 | [2] -0.07 | encorafenib 0.018 | [3] 0.017 | zotarolimus 0.073 | idasanutlin -0.021 | alisertib -0.019 | [5] 0.042 | lapatinib -0.054 | pictilisib 0.063
active: [6] 0.342

MFSD8 (UniProt Q8NHS3)
inactive: saracatinib 0.078 | alvocidib -0.044 | Tubastatin A 0.023 | [1] -0.003 | defactinib -0.008 | rucaparib 0.039 | [2] -0.053 | encorafenib 0.012 | [3] 0.003 | [4] -0.236 | zotarolimus -0.062 | idasanutlin -0.019 | alisertib 0.059 | [5] -0.07 | [6] 0.054 | lapatinib 0.025 | pictilisib 0.079

IGFBP3 isoform 2 (UniProt P17936)
Sequence of UniProt P17936 (P17936 whole entry, looked up): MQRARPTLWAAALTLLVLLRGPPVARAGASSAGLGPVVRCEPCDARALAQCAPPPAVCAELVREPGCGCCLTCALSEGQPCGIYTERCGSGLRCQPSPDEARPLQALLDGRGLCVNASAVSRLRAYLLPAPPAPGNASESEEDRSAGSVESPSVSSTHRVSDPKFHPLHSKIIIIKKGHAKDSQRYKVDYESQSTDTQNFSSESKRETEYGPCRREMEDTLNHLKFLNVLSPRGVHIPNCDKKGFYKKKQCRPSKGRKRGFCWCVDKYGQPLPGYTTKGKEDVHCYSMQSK
active: zotarolimus -1.02
inactive: saracatinib -0.092 | sotrastaurin 0.245 | alvocidib 0.251 | Tubastatin A 0.001 | defactinib 0.17 | [2] -0.08 | [3] 0.045 | [4] 0.176 | filanesib -0.272 | idasanutlin 0.535 | [5] -0.103 | lapatinib 0.085 | pictilisib -0.085

MASTL (UniProt Q96GX5)
Sequence of UniProt Q96GX5 (Q96GX5 whole entry, looked up): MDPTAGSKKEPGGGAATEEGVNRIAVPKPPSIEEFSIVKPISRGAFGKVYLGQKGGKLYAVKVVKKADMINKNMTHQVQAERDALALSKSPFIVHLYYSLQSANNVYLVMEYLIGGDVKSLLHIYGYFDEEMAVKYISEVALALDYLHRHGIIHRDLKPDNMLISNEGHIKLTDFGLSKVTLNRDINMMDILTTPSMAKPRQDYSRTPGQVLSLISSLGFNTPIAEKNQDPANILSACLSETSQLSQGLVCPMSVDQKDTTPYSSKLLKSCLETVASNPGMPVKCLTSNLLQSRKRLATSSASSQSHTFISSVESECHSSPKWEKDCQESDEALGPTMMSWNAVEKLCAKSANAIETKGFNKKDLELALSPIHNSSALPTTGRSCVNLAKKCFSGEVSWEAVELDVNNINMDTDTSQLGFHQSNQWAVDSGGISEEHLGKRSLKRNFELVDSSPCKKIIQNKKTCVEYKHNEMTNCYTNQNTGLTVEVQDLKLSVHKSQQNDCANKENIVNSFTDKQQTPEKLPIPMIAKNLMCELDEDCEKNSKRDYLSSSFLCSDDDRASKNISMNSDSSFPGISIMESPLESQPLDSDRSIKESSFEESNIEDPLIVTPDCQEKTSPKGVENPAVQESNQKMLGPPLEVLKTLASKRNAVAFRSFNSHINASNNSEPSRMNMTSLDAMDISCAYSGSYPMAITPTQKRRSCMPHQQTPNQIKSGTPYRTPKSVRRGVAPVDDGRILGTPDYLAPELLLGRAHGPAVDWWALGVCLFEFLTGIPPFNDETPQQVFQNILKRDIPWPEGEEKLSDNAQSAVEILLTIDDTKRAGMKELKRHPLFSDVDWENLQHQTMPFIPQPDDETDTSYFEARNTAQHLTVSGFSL
inactive: saracatinib 0.107 | sotrastaurin -0.12 | alvocidib -0.061 | [1] 0.054 | defactinib 0.037 | rucaparib -0.17 | [2] -0.055 | encorafenib 0.083 | [3] 0.079 | [4] 0.147 | filanesib -0.09 | zotarolimus 0.088 | idasanutlin 0.072 | alisertib -0.09 | gefitinib -0.107 | [6] -0.155

MFSD12 isoform 3 (UniProt Q6NUT3)
Sequence of UniProt Q6NUT3 (Q6NUT3 whole entry, looked up): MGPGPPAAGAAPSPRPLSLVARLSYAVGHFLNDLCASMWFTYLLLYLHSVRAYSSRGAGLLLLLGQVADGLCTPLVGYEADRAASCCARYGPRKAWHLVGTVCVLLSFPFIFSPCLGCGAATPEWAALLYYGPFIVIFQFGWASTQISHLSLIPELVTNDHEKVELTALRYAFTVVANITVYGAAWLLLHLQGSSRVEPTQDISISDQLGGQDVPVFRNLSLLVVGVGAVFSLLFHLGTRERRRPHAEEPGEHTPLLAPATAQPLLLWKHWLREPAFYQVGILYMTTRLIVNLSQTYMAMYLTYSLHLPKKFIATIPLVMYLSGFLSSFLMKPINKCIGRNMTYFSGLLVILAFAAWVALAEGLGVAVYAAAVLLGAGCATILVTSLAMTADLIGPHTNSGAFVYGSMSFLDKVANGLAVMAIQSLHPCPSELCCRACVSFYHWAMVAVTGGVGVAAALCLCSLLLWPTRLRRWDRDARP
inactive: saracatinib -0.154 | sotrastaurin -0.172 | alvocidib -0.04 | Tubastatin A 0.031 | [1] 0.042 | rucaparib -0.14 | [2] -0.144 | encorafenib 0.196 | filanesib -0.197 | zotarolimus 0.024 | idasanutlin -0.097 | pictilisib 0.069

MAGEA8 (UniProt P43361)
inactive: saracatinib -0.006 | alvocidib -0.022 | Tubastatin A 0.101 | [1] 0.123 | defactinib -0.267 | rucaparib -0.012 | [2] -0.092 | encorafenib 0.038 | [3] -0.038 | [4] 0.061 | zotarolimus 0.108 | idasanutlin 0.002 | [5] 0.057 | gefitinib -0.069 | lapatinib -0.032 | pictilisib 0.145
